# Data: PubChem BioAssay
# Test system: Noggin (protein binding on small-molecule microarray)
# Assay: small molecules binding Noggin protein – biochemical, 635/667 nm fluorescence, primary screen (AID 1095);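 note: score merges 667 nm feature fluorescence with signal to noise over triplicate slides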
# Details: 635 nm fluorescence, higher = more signal
row,Structure (SMILES),composite z-score
1,CCOC(=O)[C@H](Cc1ccccc1)NC(=O)CCC1CC(OC(=O)NCc2ccc3c(c2)OCO3)CC2(CCCC(COC(=O)NCc3cccc(C(F)(F)F)c3)O2)O1 (stereo not given in full),0.606
2,CC(=O)OC[C@H]1O[C@@H](ON=C[C@@H](C)[C@H](OCc2ccccc2)C(C)C)[C@H](OC(C)=O)[C@@H](OC(C)=O)[C@@H]1OC(C)=O,0.605
3,O=C1[C@H]2[C@H]3[C@H](O)[C@H](O)CC(=NOCc4ccccc4)[C@H]3CC[C@H]2C(=O)N1C[C@@H]1CCCO1,0.322
4,CO[C@@H]1COC(=O)[C@@H]2CCCN2C(=O)[C@@H](C)COC(=O)[C@H](COCc2ccccc2)NC(=O)CC=C[C@H]1C,0.529
5,C=C(/C(=C/C[C@H](OC(C)=O)c1ccc(OCCO)cc1)c1cnc2ccccc2c1)C(C)C,1.58
6,COC(=O)CC=C[C@@H](C)[C@H](OC)c1ccccc1Br,0.462
7,COc1ccccc1CN1C(=O)c2ccccc2[C@@H](C(=O)NCC(F)(F)F)[C@@H]1c1ccc(CO)cc1,1.11
8,O=C1[C@H]2[C@H]3[C@H](O)[C@H](O)CC(=NO[C@@H]4O[C@H](CO)[C@@H](O)[C@H](O)[C@H]4O)[C@H]3CC[C@H]2C(=O)N1C1CCCCC1,1.36
9,CC(C)=CCCC(C)=CCON=C1C[C@@H](O)[C@@H](O)[C@@H]2[C@@H]3C(=O)N(C[C@@H]4CCCO4)C(=O)[C@@H]3CC[C@@H]12,1.3
10,C=CC[C@@H]1C=C[C@H](ON=C2c3cc(OC)ccc3O[C@H](c3cccc(OC)c3)[C@H]2O)[C@@H](CO)O1,-0.0543
11,CCc1cc2c(nc1CC)CCN(CCC(C)=NOC[C@@H](O)COCc1ccco1)C2,1.68
12,CCN1C(=O)[C@H]2[C@H]3[C@H](O)[C@H](O)CC(=NOC(C)CN4CCCCc5nc(C)c(C)cc54)[C@@H]3CC[C@H]2C1=O (stereo not given in full),0.732
13,COCCOC(=O)N1C(=O)[C@@]2(c3cc(C#CC4(O)CCCCCC4)ccc31)[C@H](c1ccc(OCCO)cc1)N1[C@H](c3ccccc3)[C@H](c3ccccc3)OC(=O)[C@H]1[C@@H]2C(=O)NC[C@H](O)c1ccccc1,0.816
14,CC1CC/C=C\[C@H]2OC34C=CCN(C(C)C)C(=O)[C@H]3N(CCCO)C(=O)[C@@H]4C2C(=O)O1 (stereo not given in full),-1.42
15,CCCNC(=O)OC[C@H]1O[C@H](CCON=CC[C@@H]2C=C[C@H](OC(C)=O)[C@@H](COC(C)=O)O2)C=C[C@@H]1Oc1ccc(OC)cc1,0.643
16,Cc1ccc(S[C@]2(C(=O)O)CC(=O)N(Cc3ccccc3)[C@@H]2c2ccc(CO)cc2I)cc1,-0.404
17,CC(=O)C[C@H](O)[C@@H](NC(=O)OC(C)(C)C)C(C)C,-0.198
18,COC(=O)C1=CCC(c2cccc(Cl)c2)O1 (stereo not given),-0.485
19,COCCCNC(=O)[C@@]1(CCS(=O)(=O)c2ccccc2)N=C(c2ccc(OCCCO)cc2)O[C@H]1c1ccccc1,0.0483
20,O=C(NN=C1C[C@@H](O)[C@@H](O)[C@@H]2[C@@H]3C(=O)N(c4cccc(Oc5ccccc5)c4)C(=O)[C@@H]3CC[C@@H]12)OCc1ccccc1,0.635
21,CCOC(=O)NN=C1C[C@@H](O)[C@@H](O)[C@@H]2[C@@H]3C(=O)N(C[C@@H]4CCCO4)C(=O)[C@@H]3CC[C@@H]12,0.642
22,COC(=O)c1c(CC[C@@H](CO)NC(=O)N[C@H](Cc2ccccc2)Cn2cc(-c3ccccc3N)nn2)oc(C(C)=O)c1C(=O)OC,0.173
23,CC(CCN1CCc2nc(-c3ccccc3)c(-c3ccccc3)cc2C1)=NOC(C)CN1CCCCc2nc(C)c(C)cc21 (stereo not given),0.454
24,CCCNC(=O)[C@@H]1c2ccccc2C(=O)N(Cc2ccccc2Cl)[C@H]1c1ccc(CO)cc1,0.751
25,COc1ccc(O[C@H]2C=C[C@@H](c3ccccc3)O[C@@H]2COC(=O)CCC(C)=NOCC[C@@H]2C=C[C@H](OC(C)=O)[C@@H](COC(C)=O)O2)cc1,0.476
26,CC(C)OC(=O)C=C1C[C@@H](c2ccc(C#N)cc2)O[C@@H](c2ccc(C#N)cc2)O1,0.747
27,CCCC=C(CCC)[C@@H](NC(=O)c1ccc(-c2ccccc2)cc1)c1ccc(C(=O)OC)cc1,0.0811
28,CCCC[C@@H](O)C1=C(C)C[C@H]2C(=O)N(Cc3ccccc3)C(=O)[C@H]2[C@H]1CO,0.283
29,COCCNC(=O)OCC1CCCC2(CC(OC(=O)NCCc3ccc(F)cc3)CC(CCC(=O)N[C@@H](C)C(=O)OC)O2)O1 (stereo not given in full),0.403
30,C[N+](C)(C)CCCCCCNC(=O)[C@@H]1C[C@@H]2C(=O)N3CCC[C@H]3C(=O)N2[C@@H]1c1cccc(OCCO)c1,1.88
